Source: the supplement of paper PMC6555819

Experiments:
Assay in all cases: PBM binding z-score (relative to random genomic background probes); higher = stronger binding; sequences stand for … in GC…GCGATTGACAGCGTAGAATGAAGG
[1] = system: PPARg:RXRa DBDmut IVT, anti-RXR (DBD mutation: RXRa K156A/R161A, NR concentration 270 nM, RXRa partner concentration 90 nM)
Summary of the method: (§1)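 Custom Agilent 4×180K protein-binding microarrays carried double-stranded probes, each with a 34-nt variable region. These regions held direct-repeat seeds, single-nucleotide variants, half-site ablations and random human genomic background sequences. Ligand-free nuclear receptor dimers were incubated on the arrays for 1 h, antibodies against each partner (one per run) detected binding, and scanned fluorescence was regression-normalized. Binding z-scores take the random background probes as reference.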

[2] = system: PPARg:RXRa IVT, anti-PPARg (NR concentration 270 nM, RXRa partner concentration 90 nM)
Summary of the method: as §1

[3] = system: PPARg DBDmut:RXRa IVT, anti-PPARg (DBD mutation: PPARg1 K132A/R137A, NR concentration 270 nM, RXRa partner concentration 90 nM)
Summary of the method: as §1

[4] = system: PPARg DBDmut IVT, anti-PPARg (DBD mutation: PPARg1 K132A/R137A, NR concentration 270 nM)
Summary of the method: as §1

[5] = system: PPARg homodimer (NR concentration 180 nM)
Summary of the method: as §1

[6] = system: PXR:RXRa (NR concentration 270 nM, RXRa partner concentration 90 nM)
Summary of the method: as §1

[7] = system: PXR homodimer (NR concentration 270 nM)
Summary of the method: as §1

[8] = system: RARa:RXR (NR concentration 270 nM, RXRa partner concentration 90 nM)
Summary of the method: as §1

[9] = system: RARa homodimer (NR concentration 270 nM)
Summary of the method: as §1

[10] = system: RARb:RXRa (NR concentration 270 nM, RXRa partner concentration 90 nM)
Summary of the method: as §1

Row | Sequence | PBM binding z-score [1] | PBM binding z-score [2] | PBM binding z-score [3] | PBM binding z-score [4] | PBM binding z-score [5] | PBM binding z-score [6] | PBM binding z-score [7] | PBM binding z-score [8] | PBM binding z-score [9] | PBM binding z-score [10]
1 | CGTCCAAGGTCAAGGTCAGTGACAGAGACTCGAA | 4.03 | 4.87 | 1.18 | -0.455 | 4.7 | 5.25 | 1.84 | 5.72 | 2.23 | 5.75
2 | CCAGCTAGGTCAATGGTCAGCTAAAGCAGCTCGC | 4.9 | 4.47 | -0.141 | -0.0695 | 1.28 | 0.737 | -0.176 | 1.49 | -0.163 | 3.73
3 | AGAACGAGGTTATACGTAGATCAGGGAAGAAAGT | 2.22 | 1.34 | 0.863 | 0.661 | 0.41 | 0.761 | 0.521 | 1.27 | 0.483 | 1.27
4 | TCTAGTAGGTTAGGGGCATTCAGAATGGCGTCGA | 4.9 | 4.09 | 0.212 | 0.421 | 1.07 | 0.642 | 0.791 | 0.791 | 0.549 | 1.35
5 | TGATTGAGGTTAAAGATCAGGGAACGTGGCGTCG | 1.62 | 3.15 | 1.39 | 1.52 | 0.865 | 1.96 | 0.148 | 2.95 | 0.729 | 2.24
6 | GCTAGCAGGCCATTTGGGTCACCCAATGACGGGC | 1.07 | 2.71 | -0.843 | -0.885 | -0.136 | 0.692 | 0.0143 | 1.02 | -0.844 | 1.62
7 | TCATATAGGTAAAAGGTGAAAGTTGGTGTGGTAA | 5.28 | 5.23 | 1.91 | 1.67 | 2.39 | 2.16 | 0.944 | 3.3 | 2.02 | 2.09
8 | GGAACGAGGGCAAAGTTGATTGCATCTGTCGACG | 4.27 | 4.05 | 0.0713 | -0.581 | 0.375 | 1.16 | 0.179 | 1.39 | -0.237 | 2.18
9 | TCAGACAGGTGAAGGTAACTCGGGTACGCAGTCG | 2.75 | 1.56 | -0.468 | -0.323 | 0.71 | 0.846 | 0.151 | 0.795 | 0.419 | 1.46
10 | TCATATAGGTAAAGGTAAAAGTCGAACGATATGA | 3.98 | 3.36 | 1.85 | 1.27 | 0.454 | 0.53 | 0.308 | 0.709 | 1.3 | 0.845
11 | GCTGGTTGGTCAGTAAAAGGTCACACACCGGTCG | 0.091 | 2.51 | 0.438 | 0.205 | 3.78 | 5.07 | 1.42 | 6.03 | 2.87 | 4.3
12 | CTCGAAAGGTAGGTTGAGGTGAGTATACGGATAA | -0.151 | 0.611 | 0.405 | 0.253 | 0.0947 | 0.293 | -0.116 | 0.461 | -0.0281 | 0.475
13 | CATTACGGGTCACTGACAGGTTATAGCATTTGGA | 4.59 | 5.02 | 2.13 | 1.77 | 2.69 | 3.95 | 0.249 | 4.95 | 1.33 | 4.05
14 | GAAACGAGGGCAAAGTTGATAGCATCTGTCGACG | 5.26 | 5.32 | 0.311 | 0.0519 | 0.722 | 1.32 | 0.236 | 1.98 | 0.209 | 2.38
15 | TAGCCGAGGTCATTGGGCCAGTATAGTACGCATC | 2.68 | 4.59 | -0.49 | 0.82 | 2.28 | 5.5 | 2.28 | 4.87 | 0.0596 | 4.78
16 | AGAATGAGGTTATTAAGATCAAGGAATTGCGGTC | 2.9 | 2.73 | 1.27 | 0.466 | 0.735 | 1.37 | 0.527 | 1.58 | 1.15 | 1.45
17 | AGAATGAGGTTAGACGTAGATCAGGGAAGAAAGT | 3.27 | 1.52 | 0.96 | 1.16 | 0.901 | 0.631 | 0.578 | 1.17 | 0.74 | 1.21
18 | ACTCGGAGGACATAGGTCAGAGCTACGCCAGTGA | 0.107 | 1.88 | -0.386 | 0.0927 | 0.895 | 1.15 | 0.0875 | 1.9 | 0.402 | 2.31
19 | TCATGTAGATCAAAGGTTAAGAAAGCCGAAGCCT | 2.23 | 3.59 | 0.546 | 0.593 | 1.17 | 2.12 | 0.246 | 3.29 | 0.881 | 1.91

Row | Sequence | PBM binding z-score [1] | PBM binding z-score [2] | PBM binding z-score [3] | PBM binding z-score [4] | PBM binding z-score [5] | PBM binding z-score [6] | PBM binding z-score [7] | PBM binding z-score [8] | PBM binding z-score [9] | PBM binding z-score [10]
20 | CCGACTGGGGCAAAAGGTTACCATAAGCCAGCCC | 3.77 | 4.07 | -0.978 | -1.25 | 1.06 | 1.68 | -0.41 | 2.83 | 0.0331 | 2.8
21 | TAACCAAGGTGAAAGGTCGTTGATGCACGCCTTG | 2.51 | 4.83 | 0.621 | 0.876 | 2.72 | 4.25 | 0.689 | 6.11 | 0.504 | 3.15
22 | CAAACTCGGTCAAGAGGTCAAAGTCCGCTTCCCG | 4.29 | 5.27 | 1.06 | 1.86 | 4.18 | 5.89 | 2.01 | 6.63 | 1.95 | 5.01
23 | TCTTGTAGATCAGCAGGTTAAGACAGCTGGCCAA | 1.91 | 0.417 | 0.269 | 0.156 | 0.137 | 0.129 | -0.0251 | 0.309 | 0.389 | 0.0665
24 | CAAACTAGGTCACCGGAAGATCAAAGTCCGCATG | 8.57 | 9.02 | 7.41 | 5.5 | 6.16 | 2.27 | 0.35 | 3.33 | 1.83 | 4.28
25 | CCTCGGAGGATAACAGGAGGTCAGAGCTGCCAGA | -0.616 | 0.0476 | -0.938 | -1.92 | 1.75 | 1.78 | 0.657 | 2.39 | 0.565 | 1.99
26 | ACTCGGAGGACGAAGGTCAGAGCTACGCCAGTGA | -0.0159 | 0.85 | -1.22 | -0.524 | 1.01 | 1.4 | -0.0782 | 1.77 | 0.154 | 2.81
27 | GCTCGGAGGACAAGGTCAGTGCTTTGTCCGTAGA | -0.0896 | 0.926 | -1.08 | -0.85 | 0.917 | 1.43 | -0.565 | 1.37 | -1.15 | 3.46
28 | TCTCGGAGAACACGAAAGGTCAGAGCTCGACATC | 1.25 | 1.13 | -0.0833 | -0.197 | 1.7 | 3.39 | 0.0795 | 3.89 | 0.536 | 3.55
29 | CCTAGTTAGTCAAGGTCACACACGCTATAGGTAC | 1.6 | 2.69 | 1.12 | 1.42 | 3.64 | 4.25 | 2.22 | 4.4 | 2.9 | 4.01
30 | TCGAGTAGGTTAGGGGGATTCAGAATGGCGTCGA | 2.93 | 3.21 | 2.69 | 5.71 | 1.41 | 1.2 | 0.466 | 0.482 | 0.665 | 1.19
31 | CAAACTAGGTCACAGAGCTCAAAGTCCGTGCGTA | 8.61 | 8.86 | 3.69 | 1.2 | 1.74 | 1.81 | -0.0569 | 2.68 | 0.446 | 4.13
32 | TCATATAGGTGATACAGGTGAAAGTCGGCATCTA | 4.78 | 4.31 | 1.81 | 1.2 | 1.4 | 0.783 | 0.342 | 0.978 | 1.22 | 0.996
33 | TGAATGAGGTTATAATATCAGGGAACGTTGCAAA | 0.771 | 1.75 | 1.25 | 0.939 | 0.756 | 1.08 | 0.111 | 1.59 | 0.0682 | 1.08
34 | CAAACTAGGTCACGAAAGGCCAAAGTCGAATGAC | 8.35 | 9.09 | 5.28 | 3.96 | 2.99 | 4.77 | 0.402 | 3.68 | 0.983 | 4.56
35 | GCTTACGGGTCAAAGGTTATAGCATGAATAGAAT | 4.91 | 5.87 | 1.16 | 0.991 | 2.12 | 6.26 | 0.29 | 8.55 | 0.989 | 4.79
36 | TAGCCTAGGTCATTCAGAGGCCAGTATAGAAAGC | 1.43 | 2.85 | 0.547 | 0.364 | 2 | 2.58 | -0.166 | 3.25 | -0.206 | 4.09
37 | TCGAGTATGTTACCAATGGGGCATTCAGCTTTCT | 1.25 | 0.121 | -0.168 | -0.0708 | -0.422 | 0.0821 | -0.273 | 0.0781 | -0.543 | -0.0471
38 | TCATATAGGTAATGGTGAAAGTCGAACGATATGA | 3.77 | 2.74 | 1.66 | 1.7 | 0.415 | 0.253 | -0.311 | 0.342 | 0.0985 | 0.417
